Assay outcomes (PubChem)
Shown are actives, neighbours in structure and some others; about 5.9% of the full set was active somewhere.
ATXN viability – cell viability loss in ATXN counter-screen; S2 cells (HEK-293 line with an ATXN2-luciferase reporter) viability, CellTiter-Fluor protease fluorescence, 24 h; Potency, µM (titrated, usually from 56.7 µM), most hits filed as cytotoxic; hit rate 0.49% among 400,000; AID 651635; note: nearly all actives have a fitted effect of over 40% in size
HepG2 viability – HepG2 cytotoxicity, counter-screen for TGF-b inhibitors. HepG2 CAGA-GFP viability, ATP luminescence, 18 h. Potency, µM (series often up to 46.1 µM), without a hit: top-dose activity change, negative = cytotoxicity, actives largely listed as cytotoxic. hit rate 0.76% among 410,000. AID 588856
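CellTiter-Glo luminescence gave cytotoxicity after 18 hours at 37 degrees C. The cells were HepG2 CAGA-GFP in 1% FBS DMEM, stimulated with 500 pg/mL TGF-beta after compound addition. %Activity was normalised to no-cell wells (complete cell-killing) and DMSO (no toxicity), and curves were fitted and classified.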
TGFb SMAD3 inh – blocks TGF-b signaling | HepG2 CAGA-GFP TGF-b/SMAD3 reporter, GFP fluorescence, 18 h; TGF-beta stimulated, 500 pg/mL final | Potency, µM (titrated, usually from 46.1 µM), without a hit: at the highest dose activity, negative = inhibition, usual class: inhibitors | hit rate 1.2% among 410,000; note: % is set by controls: 0 for no effect and ±100 for the full control effect; nearly all actives have a fitted effect of over 65% in size
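Read-out: total well GFP (ex488/em500-530) summed from mean per-cell fluorescence. Cells: HEPG2 CAGA-GFP, 1% FBS DMEM, 18 h at 37 degrees C with 500 pg/mL final TGF-beta. Unstimulated wells served as the full-inhibition control; stimulated DMSO wells = 0%.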
ATXN2 expr inh – ATXN2 expression inhibition; HEK-293 ATXN2-luciferase reporter, luminescence, 24 h; Potency, µM (series often up to 57 µM), for the others: at the highest dose activity change, negative = inhibition, hits mostly inhibitors; hit rate 0.72% among 360,000; AID 1745845; note: % is set by controls: 0 for no effect and ±100 for the full control effect; nearly all actives have a fitted effect of over 55% in size
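qHTS (up to 57 uM final) was run with 24 h compound exposure of reporter cells at 37 °C. Each well was multiplexed: SteadyGlo luminescence measured ATXN2-luciferase expression after a fluorogenic Gly-Phe-AFC viability readout (25 uM final).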
KB-3-1 tox – KB-3-1 parental cell cytotoxicity. AID 1347075. Potency, µM (top dose mostly 46.1 µM), most hits filed as cytotoxic. hit rate 1.4% among 400,000. KB-3-1 viability, CellTiter-Glo ATP luminescence, 72 h; note: % is set by controls: 0 for no effect and ±100 for the full control effect; nearly all actives have a fitted effect of over 60% in size
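Luminescent ATP read-out (CellTiter-Glo) measures survival of drug-naive KB-3-1 cells after 72 h compound exposure at 37 °C. Titration series was screened from lowest to highest concentration, with DMSO vehicle plates as background controls.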
KB-V1 MDR tox – KB-V1 MDR subline cytotoxicity; KB-V1 MDR cells viability, CellTiter-Glo, 72 h; Potency, µM (top dose mostly 46.1 µM), hits mostly cytotoxic; hit rate 3.4% among 400,000; note: % is set by controls: 0 for no effect and ±100 for the full control effect; nearly all actives have a fitted effect of over 60% in size
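Cytotoxicity via CellTiter-Glo luminescence after 72 h compound exposure at 37 degrees C. Cells: drug-selected KB-V1 line, DMEM phenol-red free plus 10% FBS. Compounds tested at multiple concentrations; normalized data fitted to concentration-effect curves.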
The depositor's hits bear a star; i = inactive; u = inconclusive; x = not tested or not shown; [ ] = dose if it differs, or a comment. Calls come from the whole dose curve; as a rule, active = well fitted curve in the direction sought with a large enough effect; inconclusive = small, poorly fitted or top-dose-only effect, or another doubt; inactive = no such curve, though single readings can be large; an effect the other way counts as inactive or inconclusive. Potency is the fitted concentration of half-maximal effect.

SMILES | ATXN viability | HepG2 viability | TGFb SMAD3 inh | ATXN2 expr inh | KB-3-1 tox | KB-V1 MDR tox
CC(C)C(C(=O)NCc1ccccc1)N1CCN(C(=O)C2CCCO2)CC1 (stereo not given) | x | x | x | x | i | i
Cc1ccc(C(=O)Cn2c(=N)n(CCN3CCOCC3)c3ccccc32)cc1 | i | -27% | -20% | 0% | i | i
CCOC(=O)c1c(-c2ccc(C)o2)csc1NC(=O)CSc1nncs1 | i | -27% | -14% | 5% | i | 15µM*
O=C(Nc1ccc(Cl)cn1)C1CCN(c2ncnc3c2nc2n3CCCCC2)CC1 | i | -18% | u | u | u | 21µM*
Cc1cc(C)nc(/N=C(\N)Nc2ccc(-c3ccccc3)cc2)n1 | i | -27% | u | u | 16µM* | 16µM*
CCc1nn2c(-c3ccco3)ccnc2c1-c1ccc(F)cc1 | i | 7% | 32% | 16% | i | u
COc1ccc(N/N=C(\C#N)C(N)=O)cc1 | i | 10% | -15% | 26%[11.3 µM] | i | i
O=C(NC(c1ccc(-c2ccccc2)cc1)c1cnccn1)C1CCN(CCCOc2ccccc2)CC1 (stereo not given) | 32µM* | -97% | u | u | u | i
Cc1cccc(/C=N/NC(=O)c2c(-c3ccccc3)noc2C)c1O | i | -2% | u | 3.5µM* | u | i
C=CCN1C(=O)C(CC(=O)Nc2ccc(OC)cc2)N(Cc2ccco2)C1=S (stereo not given) | i | 8% | 1% | -1% | i | 21µM*
C=CCn1c(CCNC(=O)c2cccs2)nnc1SCC(=O)c1ccc(Br)cc1 | u | -4% | 2% | 1% | i | 21µM*
COc1cc(-c2ccc3ncnc(NCc4ccc(C)o4)c3c2)cc(OC)c1OC | x | x | x | x | u | i
O=C(CSc1ccc(-c2cccnc2)nn1)Nc1ccccc1 | i | 23% | 1% | -1% | i | u
COc1ccc(-n2nnnc2-c2cnc(N3CCCC3)nc2C(F)(F)F)cc1 | i | -22% | u | -11% | 18µM* | 5.2µM*
COc1cccc(/C=N/NC(=O)c2ccc(-c3ccccc3)cc2)c1O | u | -33% | u | 3.2µM* | 5.8µM* | u
Cc1ccc(-c2ccc(CN3C(CC(C)C)C(=O)N(Cc4cn(CCC5OCCO5)nn4)CCS3(=O)=O)cc2)cc1 (stereo not given) | 35µM* | 11µM* | 22µM* | 25µM* | u | i
CC1CN(CC(=O)NCCc2ccncc2)Cc2ccccc2O1 (stereo not given) | i | x | x | x | x | x
Cc1nc2ccccc2n1CC(=O)NN | i | -22% | 3% | x | i | i
O=C(Nn1c(C2CCCCC2)nc2ccccc2c1=O)c1ccc(Cl)c([N+](=O)[O-])c1 | i | -24% | u | -23% | i | i
Cc1cc(C)cc(OCC(=O)Nc2cccc(-c3nnc(-c4ccco4)o3)c2)c1 | i | -1% | 3% | 10% | i | 15µM*
O=C(N1CCOCC1)N1CCN(c2nc(-c3ccccc3)cs2)CC1 | u | -10% | -5% | 25% | i | 21µM*
Cc1ccc(SC(C)C(=O)Nc2ccccc2-c2ccccc2)cc1 (stereo not given) | i | 7% | u | -16% | i | 21µM*
O=C1/C(=C/c2ccc(O)c([N+](=O)[O-])c2)SC(=S)N1Cc1ccccc1 | u | -20% | -11% | -21% | u | u
O=C(COC(=O)c1nc(Cl)ccc1Cl)Nc1ccc(Cl)cn1 | i | 2% | 8% | 4% | i | u
CCCCNC(=O)c1c(O)c2cccc3c2n(c1=O)CCC3 | i | 6% | 18% | -3% | i | i
SMILES | ATXN viability | HepG2 viability | TGFb SMAD3 inh | ATXN2 expr inh | KB-3-1 tox | KB-V1 MDR tox
COc1cccc(NC(=O)CSc2nc3n[nH]c(C)c3c(=N)n2-c2cccc(OC)c2)c1 | i | 16% | u | 3% | i | i
COc1ccc(Cn2c(=O)[nH]c3cc(C(=O)N4CCN(Cc5ccccc5)CC4)ccc3c2=O)cc1 | i | -10% | -15% | -14% | u | 21µM*
CN(C)c1ccc(/C=C2/C[N+](C)(C)C/C(=C/c3ccc(N(C)C)cc3)C2=O)cc1 | 13µM* | 13µM* | 0% | -12% | 16µM* | i
C#CCOCCOCCOCCNc1nc(N2CCN(C(=O)CCCCCCCCCCNC(=O)[C@H](CCCCN)n3cc(C[C@@H](C)CC)nn3)CC2)nc(N2CCN(C(=O)CCCCCCCCCCNC(=O)[C@@H]([C@H](C)O)n3cc(C)nn3)CC2)n1 | 10µM* | 13µM* | u | 10µM* | u | 9.2µM*
CCOc1ccc(S(=O)(=O)Nc2ccc3c(c2)n(C)c(=O)n3C)cc1 | i | -20% | 12% | 6% | u | 15µM*
COc1ccc2oc(=O)cc(CN3CCN(c4ccccc4F)CC3)c2c1 | x | -31% | u | x | x | x
CCOc1ccccc1NC(=O)CCc1c(C)nc2c(c(C)nn2-c2ccccc2)c1C | i | 0% | 4% | 3% | i | i
CCc1nn(CC(=O)NCCc2ccc(Cl)cc2)c(=O)c2cc3c(OC)cccc3n12 | i | -26% | 3% | -4% | i | u
Oc1[nH]c2ccc(Br)cc2c1N=NC(=S)Nc1ccc(F)cc1 | u | -65% | 10µM* | -30% | u | u
C[C@@H](C(=O)NCCc1ccccc1F)N1C(=O)N2CCc3c([nH]c4ccccc34)[C@@]2(C)C1=O | u | -29% | u | -7% | i | i
CCC(C)C(NC(=O)C1CCC(C)CC1)C(=O)Nc1cc(OC)ccc1OC (stereo not given) | i | -24% | -19% | -13% | i | 2.6µM*
O=C1CCCCC(=O)N(c2ccccc2)c2ccccc21 | i | 1% | -1% | -5% | i | 18µM*
CC(C)c1ccc(NC(=O)CSc2nc(=O)n(Cc3cccnc3)c3c2CCC3)cc1 | i | -47% | 11µM* | -39% | i | i
O=C(NCCc1csc(-c2cccnc2)n1)c1ccc(F)c(F)c1 | i | -23% | 0% | -18% | i | 13µM*
Cc1ccc(C=Nc2ccccc2C(N)=O)s1 | u | -1% | u | 12% | 23µM* | i
O=C(c1ccc(Cl)c(S(=O)(=O)N2CCc3ccccc32)c1)N1CCN(c2ccccc2O)CC1 | u | -19% | u | u | i | 18µM*
CCCCn1nnnc1C1(C)CCC(=O)N1CCCn1ccnc1 (stereo not given) | u | x | x | -30% | 13µM* | i
CCOc1ccc(NC(=O)N2CCc3ccccc3C2)cc1 | i | 1% | 4% | 6% | i | i
CCC/C=C/c1ccc(CN2C(C)C(=O)N(Cc3cn(Cc4ccco4)nn3)CCS2(=O)=O)cc1 (stereo not given) | u | -33% | 22µM* | -29% | i | i
O=C1NC[C@H](CCCCN2CCN(CCc3ccc(O)cc3)C(=O)C2=O)N(CCc2ccc(O)cc2)C1=O | i | x | x | 6% | i | i
